Measurements from ChEMBL document CHEMBL3988442, “University of Dundee, Small-Polar-MMV Screening Library” (2021).
About 1,000 (1.4%) of roughly 69,000 compounds showed an effect of 50% or more. The list comes from a sample in which strong results are over-represented; it also holds similar structures and randomly drawn compounds.

System: Leishmania donovani
Test: Leishmania intramacrophage assay
Assay type: functional, organism-based
Parameters: scale not given: in the data most compounds retested in dose-response had high values

For `Cc1nc(-c2ccc(NCCc3ccc(O)cc3)nc2)[nH]c(=O)c1C`, the “Percent Effect” value (30.3 µM, […]) was 67.3%.
In the case of `Cc1nc(CCNc2ccc(-c3nc(C)c(C)c(=O)[nH]3)cn2)cs1`, the “Percent Effect” value (30.3 µM, […]) is reported as -24.43%.
In the case of `CCOCC1c2c(cnn2CC2CC2)CCN1C(=O)c1ccncn1.O=C(O)C(F)(F)F` (stereo not given), the “Percent Effect” value (30.3 µM, […]) is reported as -17.31%.
`Cc1c(C(=O)NS(=O)(=O)c2ccc(F)cc2)cnn1CC(C)C` was tested, and the “Percent Effect” value (30.3 µM, […]) was -23.8%.
`Cn1ncc2c(N3CCC3)nc(-c3ccncc3)nc21` was tested, and the “Percent Effect” value (30.3 µM, […]) was 7.019%.
`CC(C)N1CCCN(c2nc(-c3cccnc3)nc3c2cnn3C)CC1` was tested, and the “Percent Effect” value (30.3 µM, […]) was 93.98%.
For `Cn1ncc2c(N3CCS(=O)(=O)CC3)nc(-c3cccnc3)nc21`, the “Percent Effect” value (30.3 µM, […]) was 31.77%.
`COc1ccccc1-c1csc(NC(=O)N2CCN(C)CC2C)n1` (stereo not given) was tested, and the “Percent Effect” value (30.3 µM, […]) was 9.878%.
`CCc1ccccc1CN1CC[C@@]2(O)CCN(S(=O)(=O)N(C)C)C[C@H]2C1` was tested, and the “Percent Effect” value (30.3 µM, […]) was -14.75%.
In the case of `CCN(C)S(=O)(=O)NCC1CCCN(Cc2ccccc2F)C1` (stereo not given), the “Percent Effect” value (30.3 µM, […]) is reported as -11.05%.
`O=C(c1cc(Cl)cc(Cl)c1)N1CCN(c2nccs2)CC1` was tested, and the “Percent Effect” value (30 µM, 30.03 µM) was 30.43%.
`O=C(c1ccc(O)c(Cl)c1)N1CCN(c2nccs2)CC1` was tested, and the “Percent Effect” value (30.3 µM, […]) was 64.57%.
`Nc1ncc(C(=O)N2CCN(c3nccs3)CC2)cc1Cl` was tested, and the “Percent Effect” value (30.3 µM, […]) was -4.984%.
In the case of `CN(Cc1ccccc1F)C(C(N)=O)c1ccccc1` (stereo not given), the “Percent Effect” value (30.3 µM, […]) is reported as 11.08%.
With `CN(Cc1ccccc1C(F)(F)F)C(C(N)=O)c1ccccc1` (stereo not given) the “Percent Effect” value (30.3 µM, […]) was 68.32%.
In the case of `CC(C(N)=O)N(C)Cc1ccccc1C(F)(F)F` (stereo not given), the “Percent Effect” value (30.3 µM, […]) is reported as -40.32%.
For `Fc1ccccc1Sc1ccccc1CNC1=NCCN1.I`, the “Percent Effect” value (30.3 µM, […]) was 29.36%.
With `I.c1ccc(Sc2ccc3c(c2)OCO3)c(CNC2=NCCN2)c1` the “Percent Effect” value (30.3 µM, […]) was 21.74%.
For `Fc1ccc(Sc2ccccc2CNC2=NCCN2)cc1.I`, the “Percent Effect” value (30.3 µM, […]) was 50.51%.
With `Cc1nnc([C@@H]2C[C@H]3CN(C(=O)c4sccc4C)C[C@H]3O2)[nH]1` the “Percent Effect” value (30.3 µM, […]) was 16.44%.
In the case of `CN(Cc1cccnc1)[C@@H]1CN(C(=O)CC2CC2)[C@@H]2CCCO[C@H]12.O=C(O)C(F)(F)F.O=C(O)C(F)(F)F`, the “Percent Effect” value (30.3 µM, […]) is reported as -10.3%.
For `CN(Cc1cccnc1)[C@@H]1CN(C(=O)c2ccoc2)[C@@H]2CCCO[C@H]12.O=C(O)C(F)(F)F.O=C(O)C(F)(F)F`, the “Percent Effect” value (30.3 µM, […]) was -5.312%.
`CN(Cc1cccnc1)[C@@H]1CN(C(=O)c2ccno2)[C@@H]2CCCO[C@H]12.O=C(O)C(F)(F)F.O=C(O)C(F)(F)F` was tested, and the “Percent Effect” value (30.3 µM, […]) was 75.56%.
For `Cn1ccnc1-c1noc(NCc2ccc(Cl)cc2)n1`, the “Percent Effect” value (30.3 µM, […]) was -1.294%.
`Cc1cc(C)nc(NC(=O)NCCCSc2nncn2C)n1` was tested, and the “Percent Effect” value (30.3 µM, […]) was 12.59%.
`O=C(O)c1c(Cl)ncn1-c1ccccc1` was tested, and the “Percent Effect” value (30.3 µM, […]) was 42.23%.
For `Cc1ccccc1-n1cnc(Cl)c1C(=O)O`, the “Percent Effect” value (30.3 µM, […]) was 51.36%.
`O=C(O)c1c(Cl)ncn1-c1cccc2ccccc12` was tested, and the “Percent Effect” value (30.3 µM, […]) was 32.69%.
`CN(C)C1CCC2(CCN(Cc3nccn3C)CC2)c2ccccc21.O=C(O)C(F)(F)F.O=C(O)C(F)(F)F` (stereo not given) was tested, and the “Percent Effect” value (30.3 µM, […]) was 15.24%.
In the case of `c1cncc(CN2CCC(NCCc3ccc4c(c3)OCO4)CC2)c1`, the “Percent Effect” value (30.3 µM, […]) is reported as 21.95%.
In the case of `COc1cccc(-c2cc(C(=O)NCCCn3nc(C)cc3C)[nH]n2)c1`, the “Percent Effect” value (30.3 µM, […]) is reported as 35.19%.
In the case of `COc1cccc(-c2cc(C(=O)NCCCC(F)(F)F)[nH]n2)c1`, the “Percent Effect” value (30.3 µM, […]) is reported as 24.25%.
In the case of `COc1cccc(-c2cc(C(=O)NCCCn3cnnc3)[nH]n2)c1`, the “Percent Effect” value (30.3 µM, […]) is reported as 50.06%.
For `Cc1cc(C)c2c(c1)C(CC(=O)O)C(=O)N2` (stereo not given), the “Percent Effect” value (30.3 µM, […]) was 12.49%.
For `Cc1ccc2nc(C)c(C)c(C(=O)NCCCn3ccnn3)c2c1`, the “Percent Effect” value (30.3 µM, […]) was 16%.
For `CC(C)(C)c1n[nH]c(C2CN(Cc3nnc(C4CC4)o3)CCO2)n1` (stereo not given), the “Percent Effect” value (30 µM) was 6.806%.
For `Cc1cc(C(=O)N2C[C@@H](CN(C)CCN(C)C)[C@@H](CO)C2)nc(C)n1`, the “Percent Effect” value (30.3 µM, […]) was 0.2814%.
In the case of `COc1ccc2cc(C(=O)N3CCCCC3CC(N)=O)[nH]c2c1` (stereo not given), the “Percent Effect” value (30 µM, 30.03 µM) is reported as 4.026%.
With `NC(=O)CN1CCC(NC(=O)Nc2nccs2)CC1` the “Percent Effect” value (30 µM, 30.03 µM) was -0.9986%.
In the case of `CC(CNCc1ccncc1)Oc1ccccn1.Cl` (stereo not given), the “Percent Effect” value (30 µM, 30.03 µM) is reported as 6.303%.
For `Cc1c(C)n(CC(O)CN2CCCCCC2)c2c(Cl)cccc12` (stereo not given), the “Percent Effect” value (30.3 µM, […]) was -13.19%.
For `Cc1c(C)n(CC(O)CN2CCOCC2)c2c(Cl)cccc12.Cl` (stereo not given), the “Percent Effect” value (30.3 µM, […]) was -3.857%.
`Cc1c(C)n(CC(O)CN2CCN(CCO)CC2)c2c(Cl)cccc12.Cl` (stereo not given) was tested, and the “Percent Effect” value (30.3 µM, […]) was 50.22%.
With `O=C(C1CCOCC1)N1CC[C@H](O)[C@@H]1Cc1cccnc1` the “Percent Effect” value (30.3 µM, […]) was 25.33%.
For `Cc1noc(C)c1CN(C)c1ncnc2onc(C)c12`, the “Percent Effect” value (30.3 µM, […]) was -10.33%.
`O=C(c1cscn1)N1C[C@H](OCc2cccnc2)[C@H]2COC[C@H]21` was tested, and the “Percent Effect” value (30.3 µM, […]) was -0.3632%.
In the case of `COc1cccc(C(C(=O)O)N2CCC(Cn3cccn3)CC2)c1OC` (stereo not given), the “Percent Effect” value (30.3 µM, […]) is reported as 3.274%.
In the case of `CNc1nc(CNC(=O)Nc2cccc(Cl)c2OC)cs1`, the “Percent Effect” value (30 µM) is reported as 28.86%.
With `COc1c(Cl)cccc1NCc1csc(C)n1` the “Percent Effect” value (30.3 µM, […]) was -4.371%.
For `COc1c(Cl)cccc1NCc1csc(NC(C)=O)n1`, the “Percent Effect” value (30.3 µM, […]) was 71.24%.
